Data as given in PubChem BioAssay.
Calls of active or inactive are those of the source.

Assays:
[1] = system: PRMT1 (protein arginine N-methyltransferase 1); assay: small molecules binding arginine methyltransferase PRMT1 – biochemical, small-molecule microarray, 635 nm fluorescence, primary screen (AID 1088); conditions: higher = more signal;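 further: binding of Prmt1 protein to compounds spotted on small-molecule microarray slides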
[2] = growth effects on S. cerevisiae YJM789 – YJM789 clinical isolate, OD600, 24 h, basal, primary screen (AID 1089); conditions: higher = more signal, called active from +8 up or from −8 down;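 further: growth of clinical yeast isolate S. cerevisiae YJM 789 seeded 1000 cells per well; test concentration not given here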
[3] = S. pombe growth modifiers, basal conditions – strain 972, OD600, 24 h, no modulator, primary screen (AID 1090);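 further: basal condition with compound alone and no growth modifier present; test concentration not given here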; conditions: S. pombe 972 growth, higher = more signal, called active from +8 up or from −8 down
[4] = budding yeast growth modifiers under rapamycin – strain BY4716, OD600, 96 h, primary screen (AID 1091); further: test concentration not given here; conditions: S. cerevisiae BY4716 + rapamycin, higher = more signal, called active from +8 up or from −8 down
[5] = molecular target: Torsin-1A-interacting protein 2 (Homo sapiens) (UniProt Q8NFQ8); assay: small molecules binding lysate-expressed LULL1 – cell lysate, human LULL1 lysate, 635/667 nm fluorescence, primary screen (AID 1092); conditions: small-molecule microarray, hLULL1 lysate binding, 635 nm fluorescence; higher = more signal;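 further: probe is lysate of COS7 cells overexpressing human LULL1; score merges per-feature 667 nm fluorescence with signal-to-noise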
Sequence of Torsin-1A-interacting protein 2 (Homo sapiens) (Q8NFQ8 whole entry, looked up): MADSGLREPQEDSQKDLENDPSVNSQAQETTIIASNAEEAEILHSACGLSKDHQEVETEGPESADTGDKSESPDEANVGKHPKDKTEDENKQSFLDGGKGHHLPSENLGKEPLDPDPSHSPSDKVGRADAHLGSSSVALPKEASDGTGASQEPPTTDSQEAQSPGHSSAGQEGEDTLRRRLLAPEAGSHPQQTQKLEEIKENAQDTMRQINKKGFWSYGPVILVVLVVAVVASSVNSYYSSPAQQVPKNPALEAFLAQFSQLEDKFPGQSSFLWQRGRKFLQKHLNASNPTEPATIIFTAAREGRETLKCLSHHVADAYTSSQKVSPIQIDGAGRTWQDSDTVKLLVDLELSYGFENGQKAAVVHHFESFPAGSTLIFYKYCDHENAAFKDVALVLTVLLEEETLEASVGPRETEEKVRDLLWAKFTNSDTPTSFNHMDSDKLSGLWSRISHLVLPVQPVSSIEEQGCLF

[6] = optical density change of DRC41 E. coli – strain DRC41, OD650, 24 h, E. coli filamentation project, primary screen (AID 1093);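 further: MC1000 strain lacking acrAB efflux and sulA so SOS filamentation is blocked; test concentration not given here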; conditions: E. coli DRC41 growth, higher = more signal, called active from +8 up or from −8 down
[7] = probe aLefty2 binding to arrayed compounds – biochemical, biotinylated probe, 635/667 nm fluorescence, primary screen (AID 1094); conditions: small-molecule microarray, higher = more signal;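 further: score merges spot fluorescence near 667 nm with spot signal-to-noise ratio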
[8] = system: Noggin (protein binding on small-molecule microarray); assay: small molecules binding Noggin protein – biochemical, 635/667 nm fluorescence, primary screen (AID 1095); conditions: 635 nm fluorescence, higher = more signal;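 further: score merges 667 nm feature fluorescence with signal to noise over triplicate slides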
[9] = molecular target: Neurogenic locus notch homolog protein 3 (Homo sapiens) (UniProt Q9UM47); assay: small molecules binding NOTCH3 protein – biochemical, 635/667 nm fluorescence, primary screen (AID 1096); conditions: small-molecule microarray, 635 nm fluorescence, higher = more signal
Sequence of Neurogenic locus notch homolog protein 3 (Homo sapiens) (Q9UM47 whole entry, looked up): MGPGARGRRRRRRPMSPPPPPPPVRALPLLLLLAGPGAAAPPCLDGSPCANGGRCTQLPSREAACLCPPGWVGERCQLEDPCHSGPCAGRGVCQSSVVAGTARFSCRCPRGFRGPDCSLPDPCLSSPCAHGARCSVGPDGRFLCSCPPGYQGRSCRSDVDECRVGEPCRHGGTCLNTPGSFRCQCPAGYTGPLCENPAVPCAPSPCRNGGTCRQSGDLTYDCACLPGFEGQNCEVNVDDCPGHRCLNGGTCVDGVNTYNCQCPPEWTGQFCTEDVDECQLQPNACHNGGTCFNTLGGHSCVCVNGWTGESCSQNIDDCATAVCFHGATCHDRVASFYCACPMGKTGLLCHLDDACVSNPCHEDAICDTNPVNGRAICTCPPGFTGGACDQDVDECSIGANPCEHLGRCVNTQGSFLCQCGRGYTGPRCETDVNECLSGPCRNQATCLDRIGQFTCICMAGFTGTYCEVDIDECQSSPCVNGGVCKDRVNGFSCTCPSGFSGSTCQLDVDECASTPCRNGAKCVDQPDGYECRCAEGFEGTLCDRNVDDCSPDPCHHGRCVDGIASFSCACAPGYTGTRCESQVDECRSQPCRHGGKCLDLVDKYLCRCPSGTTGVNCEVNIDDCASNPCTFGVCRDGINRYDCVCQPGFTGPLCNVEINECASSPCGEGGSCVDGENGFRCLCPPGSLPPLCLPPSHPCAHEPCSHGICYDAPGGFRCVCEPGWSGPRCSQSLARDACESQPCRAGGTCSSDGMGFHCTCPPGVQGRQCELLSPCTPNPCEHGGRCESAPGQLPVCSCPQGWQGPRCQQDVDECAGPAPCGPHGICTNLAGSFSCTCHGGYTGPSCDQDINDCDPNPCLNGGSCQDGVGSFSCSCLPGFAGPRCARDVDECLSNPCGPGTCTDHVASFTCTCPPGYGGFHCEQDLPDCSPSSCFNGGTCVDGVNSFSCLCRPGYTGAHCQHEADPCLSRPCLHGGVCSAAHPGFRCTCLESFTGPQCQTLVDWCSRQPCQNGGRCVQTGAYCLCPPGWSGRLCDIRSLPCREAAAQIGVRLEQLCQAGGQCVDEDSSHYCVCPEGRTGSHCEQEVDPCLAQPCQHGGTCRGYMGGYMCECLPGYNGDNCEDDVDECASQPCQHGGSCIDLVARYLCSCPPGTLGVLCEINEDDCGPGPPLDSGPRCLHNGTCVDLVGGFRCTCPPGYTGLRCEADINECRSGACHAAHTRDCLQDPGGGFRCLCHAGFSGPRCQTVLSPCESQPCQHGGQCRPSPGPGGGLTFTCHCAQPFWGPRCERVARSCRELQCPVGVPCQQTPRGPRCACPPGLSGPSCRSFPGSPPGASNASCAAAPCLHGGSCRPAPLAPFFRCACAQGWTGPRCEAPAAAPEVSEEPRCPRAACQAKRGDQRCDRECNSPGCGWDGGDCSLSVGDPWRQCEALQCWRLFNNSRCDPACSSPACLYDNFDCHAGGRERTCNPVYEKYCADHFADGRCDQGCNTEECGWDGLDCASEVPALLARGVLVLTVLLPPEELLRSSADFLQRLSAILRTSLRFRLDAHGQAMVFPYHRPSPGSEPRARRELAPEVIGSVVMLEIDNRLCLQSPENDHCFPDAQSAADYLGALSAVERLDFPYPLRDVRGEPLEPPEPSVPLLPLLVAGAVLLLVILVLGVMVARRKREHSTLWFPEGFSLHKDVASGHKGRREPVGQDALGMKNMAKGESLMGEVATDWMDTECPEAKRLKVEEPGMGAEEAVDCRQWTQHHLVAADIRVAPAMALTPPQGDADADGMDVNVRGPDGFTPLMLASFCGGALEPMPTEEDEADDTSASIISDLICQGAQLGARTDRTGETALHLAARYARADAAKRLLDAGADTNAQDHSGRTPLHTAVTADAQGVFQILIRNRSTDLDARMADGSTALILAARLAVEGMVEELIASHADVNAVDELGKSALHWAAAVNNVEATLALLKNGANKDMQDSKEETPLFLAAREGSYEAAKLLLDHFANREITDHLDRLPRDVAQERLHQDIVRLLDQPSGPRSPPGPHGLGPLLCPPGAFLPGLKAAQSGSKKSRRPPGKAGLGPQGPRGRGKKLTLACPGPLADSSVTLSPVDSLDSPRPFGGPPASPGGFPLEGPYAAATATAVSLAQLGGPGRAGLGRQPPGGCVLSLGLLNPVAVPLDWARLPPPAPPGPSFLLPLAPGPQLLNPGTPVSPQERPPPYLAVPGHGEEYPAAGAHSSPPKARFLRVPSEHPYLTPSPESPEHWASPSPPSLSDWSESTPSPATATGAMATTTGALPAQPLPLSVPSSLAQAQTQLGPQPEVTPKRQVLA

[10] = probe aEGFR binding to arrayed compounds – biochemical, biotinylated probe, 635/667 nm fluorescence, primary screen (AID 1097); conditions: small-molecule microarray, higher = more signal;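 further: probe is a biotinylated anti-EGFR antibody binding compounds printed on slides; score combines fluorescence near 667 nm and signal to noise of each spot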

Structure (SMILES) | composite z-score [1] | z-score [2] | z-score [3] | z-score [4] | composite z-score [5] | z-score [6] | composite z-score [7] | composite z-score [8] | composite z-score [9] | composite z-score [10]
CCN1C(=O)[C@H]2[C@H]3[C@H](O)[C@H](O)CC(=NOC(C)CN4CCCc5nc(C)c(C)cc54)[C@@H]3CC[C@H]2C1=O (stereo not given in full) | 1.46 | -0.0428 (inactive) | 1.19 (inactive) | 0.385 (inactive) | 0.404 | 1.32 (inactive) | 0.0416 | 1.16 | 0.597 | 0.012
CCN1C(=O)[C@H]2[C@H]3[C@H](O)[C@H](O)CC(=NOCC(C)C)[C@H]3CC[C@H]2C1=O | -0.332 | -0.349 (inactive) | 0.735 (inactive) | 0.512 (inactive) | -0.153 | 0.769 (inactive) | -0.019 | 0.569 | 0.599 | 0.0167
CCOC(=O)[C@H](CC(C)C)NC(=O)CCC1CC(OC(=O)NCCc2ccc(F)cc2)CC2(CCCC(COC(=O)NCCOC)O2)O1 (stereo not given in full) | 1.41 | 0.513 (inactive) | 1.13 (inactive) | 1.5 (inactive) | 1.7 | -1.02 (inactive) | -0.025 | 0.382 | 0.998 | -0.0975
CC(C)CON=C1[C@H]2CCn3c(=O)n(C)c(=O)n3[C@H]2[C@H](O)[C@@H]2O[C@H]12 | -0.117 | 0.0116 (inactive) | -0.08 (inactive) | -0.6 (inactive) | -0.0761 | 0.253 (inactive) | -0.112 | 0.757 | 0.861 | 0.006
CO[C@@H]1COC(=O)[C@H](COCc2ccccc2)NC(=O)CC=C[C@@H](C)[C@H](OC)COC(=O)[C@@H](C)NC(=O)CC=C[C@H]1C | 1.39 | 0.203 (inactive) | -0.536 (inactive) | 0.55 (inactive) | -1.07 | 1.52 (inactive) | -0.147 | 1.16 | -0.0488 | -0.166
CCCNC(=O)OC[C@H]1O[C@H](CCON=C2c3cc(OC)ccc3O[C@H](c3cccc(OC)c3)[C@H]2O)C=C[C@@H]1Oc1ccc(OC)cc1 | 0.799 | -0.409 (inactive) | 0.464 (inactive) | 0.479 (inactive) | 0.972 | 0.8 (inactive) | 0.451 | 0.716 | 0.468 | 0.0897
COC(=O)[C@H](C)NC(=O)CCC1CC(OC(=O)NCCc2ccc(F)cc2)CC2(CCCC(COC(=O)NCCc3ccccc3OC)O2)O1 (stereo not given in full) | 1.11 | 0.522 (inactive) | 0.89 (inactive) | 0.896 (inactive) | 1.16 | -0.0328 (inactive) | -0.0916 | 0.452 | 1.09 | 0.104
O=C1[C@H]2CCn3c(=O)n(Cc4cc5c(cc4Cl)OCO5)c(=O)n3[C@H]2[C@H](O)[C@@H]2O[C@H]12 | -0.0582 | 0.821 (inactive) | -0.315 (inactive) | -0.224 (inactive) | -0.297 | 0.662 (inactive) | -0.255 | 0.27 | -0.802 | -0.173
C[C@H]1CC[C@@H](C(=O)O)N[C@@H]1c1cccc(N2CCCC2=O)c1 | -0.344 | 0.31 (inactive) | 0.0026 (inactive) | 0.374 (inactive) | 0.283 | 0.816 (inactive) | -0.0873 | 0.49 | 0.408 | -0.123
CCOC(=O)CCN1C(=O)[C@H]2[C@@H]3C(=CC[C@H]2C1=O)C(=O)[C@H]1O[C@H]1[C@H]3O | -0.571 | 0.151 (inactive) | 0.0483 (inactive) | -0.384 (inactive) | -0.0261 | -0.518 (inactive) | -0.27 | -0.861 | -1.75 | -0.122
COC(=O)CC=C[C@@H](C)[C@@H](C=NOC[C@@H](O)COCc1ccco1)OC | 0.302 | -0.0605 (inactive) | -0.543 (inactive) | 0.225 (inactive) | 0.378 | -0.255 (inactive) | -0.336 | 1.49 | -0.456 | -0.132
CC(C)CON=C1C[C@@H](O)[C@@H](O)[C@@H]2[C@@H]3C(=O)N(Cc4ccccc4)C(=O)[C@@H]3CC[C@H]12 | -0.238 | -0.549 (inactive) | -0.449 (inactive) | -1.17 (inactive) | 0.12 | 0.843 (inactive) | -0.117 | 0.454 | 0.824 | 0.088
CCOC(=O)[C@H](CC(C)C)NC(=O)CCC1CC(OC(=O)NCCc2ccc(F)cc2)CC2(CCCC(COC(=O)NCc3cccc4ccccc34)O2)O1 (stereo not given in full) | 0.733 | -0.175 (inactive) | -0.421 (inactive) | 0.238 (inactive) | 2.16 | 0.415 (inactive) | -0.181 | 0.261 | -0.773 | -0.0995
C[C@@H](c1ccccc1)N1C(=O)[C@H]2[C@H]3[C@H](O)[C@H](O)CC(=NOC[C@@H](O)COCc4ccco4)[C@H]3CC[C@H]2C1=O | 0.559 | 0.342 (inactive) | 0.453 (inactive) | -0.0348 (inactive) | -1.07 | -0.378 (inactive) | -0.0772 | 0.412 | -0.233 | -0.164
CC(C)(C)N1C(=O)[C@H]2[C@@H]3C(=CC[C@H]2C1=O)C(=O)[C@H]1O[C@H]1[C@H]3O | 0.34 | -2.18 (inactive) | -4.57 (inactive) | -1.63 (inactive) | -0.758 | -2 (inactive) | -0.338 | -0.0454 | -0.615 | -0.152
CO[C@H]1COC(=O)CC=C[C@H](C)[C@H](OC)COC(=O)[C@@H](C)NC(=O)CC=C[C@@H]1C | 1.56 | -1.77 (inactive) | -0.391 (inactive) | -0.735 (inactive) | 0.525 | -0.159 (inactive) | -0.0122 | 1.61 | 0.346 | -0.0313

Structure (SMILES) | composite z-score [1] | z-score [2] | z-score [3] | z-score [4] | composite z-score [5] | z-score [6] | composite z-score [7] | composite z-score [8] | composite z-score [9] | composite z-score [10]
COC(=O)[C@H](Cc1ccccc1)NC(=O)[C@@H](C)CO | 1.41 | -0.152 (inactive) | -0.187 (inactive) | 0.22 (inactive) | 0.738 | -0.503 (inactive) | 0.0498 | 0.441 | 0.588 | 0.169
CC(=O)OC[C@H]1O[C@H](CC=NO[C@@H](C)c2cc(-c3c(C)cc(C)cc3C)no2)C=C[C@@H]1OC(C)=O | -0.0654 | 0.208 (inactive) | -0.0489 (inactive) | 0.523 (inactive) | -0.382 | -0.542 (inactive) | -0.212 | 0.342 | 0.106 | -0.0662
O=C1[C@H]2[C@H]3[C@H](O)[C@H](O)CC(=NO[C@@H]4O[C@H](CO)[C@@H](O)[C@H](O)[C@H]4O)[C@H]3CC[C@H]2C(=O)N1c1ccc(F)cc1F | 1.08 | -0.484 (inactive) | -0.352 (inactive) | -1.99 (inactive) | 0.0348 | 0.356 (inactive) | -0.128 | 0.161 | 0.365 | -0.0084
CCN1C(C)=C(C(=O)OC)[C@@H](c2ccccc2)N2C(=O)[C@](O)(C(=O)OC)CC(C(C)=O)=C12 | 0.0774 | 0.02 (inactive) | -1.13 (inactive) | 0.712 (inactive) | -0.25 | 0.302 (inactive) | -0.313 | 0.768 | 0.534 | -0.0957
CC(CCN1CCCc2nc(C)c(C)cc21)=NOC[C@@H](O)COCc1ccco1 | 1.53 | -1.86 (inactive) | 0.544 (inactive) | -0.831 (inactive) | 0.0346 | 0.798 (inactive) | 1.27 | 2.32 | 1.07 | 1.15
CC(C)CN1CCc2nc(-c3ccccc3)c3c(c2C1)CO[C@@H](C)C3 | 1.42 | -0.319 (inactive) | 0.218 (inactive) | -0.0674 (inactive) | 1.71 | 0.801 (inactive) | -0.145 | 1.5 | 1.08 | 0.0914
COC(=O)CC=C[C@@H](C)[C@@H](C=NOC(C)CN1CCCCc2nc(C)c(C)cc21)OC (stereo not given in full) | 1.24 | -0.793 (inactive) | -0.472 (inactive) | -0.906 (inactive) | 1.24 | -0.123 (inactive) | -0.0063 | 0.946 | 0.234 | 0.0282
C[C@@H]1CC[C@H]2C(=O)N3[C@@H](CC[C@@H](C)[C@@H]3c3ccc(Br)cc3)C(=O)N2[C@H]1c1ccc(Br)cc1 | -0.455 | -0.275 (inactive) | -4.1 (inactive) | 0.805 (inactive) | 0.241 | -0.19 (inactive) | -0.0865 | 0.259 | 0.305 | -0.0987
COC(=O)[C@H](C)NC(=O)CCC1CC(OC(=O)NCc2ccc3c(c2)OCO3)CC2(CCCC(COC(=O)NCCCN3CCCC3=O)O2)O1 (stereo not given in full) | 1.45 | 0.395 (inactive) | 0.642 (inactive) | 0.502 (inactive) | 0.908 | -0.223 (inactive) | -0.155 | 0.424 | 1.1 | -0.0128
CC1(C)O[C@H]2O[C@H]([C@H](O)CON=C3[C@H]4CCn5c(=O)n(-c6ccccc6)c(=O)n5[C@H]4[C@H](O)[C@@H]4O[C@H]34)[C@H](O)[C@H]2O1 | -0.626 | -0.638 (inactive) | -0.347 (inactive) | -0.215 (inactive) | -0.122 | 0.321 (inactive) | -0.212 | 0.426 | -0.412 | -0.219
C=CC[C@@H]1C=C[C@H](ON=CC[C@@H]2C=C[C@H](OC(C)=O)[C@@H](COC(C)=O)O2)[C@@H](CO)O1 | 1.26 | 0.953 (inactive) | 0.489 (inactive) | 0.476 (inactive) | 1.3 | 0.558 (inactive) | 0.235 | 0.984 | 1.05 | 0.169
COc1ccc(COC(=O)NN=C2C[C@@H](O)[C@@H](O)[C@@H]3[C@@H]4C(=O)N(Cc5ccc6c(c5)OCO6)C(=O)[C@@H]4CC[C@H]23)cc1 | 0.041 | 1.13 (inactive) | 0.713 (inactive) | -0.369 (inactive) | 0.259 | 0.434 (inactive) | 0.475 | -0.961 | -0.523 | -0.194
CC(C)C(=O)N[C@H]1CCCN1C(=O)C=Cc1ccccc1 | 0.876 | 0.624 (inactive) | 0.495 (inactive) | 1.02 (inactive) | 0.0445 | 0.267 (inactive) | -0.0022 | 1.13 | 0.826 | 0.125
CO[C@H]1COC(=O)[C@H](CCSC)NC(=O)CC=C[C@@H](C)[C@H](OC)COC(=O)[C@@H](OCc2ccccc2)C=C[C@@H]1C | 1.56 | -0.772 (inactive) | -0.282 (inactive) | -1.65 (inactive) | -1.05 | -0.317 (inactive) | -0.0131 | 1.39 | 0.472 | -0.0531
CC(CCC(=O)OC[C@H]1O[C@H](C#Cc2ccccc2)C=C[C@@H]1Oc1ccc(C)cc1)=NOC(C)CN1CCCc2nc(C)c(C)cc21 (stereo not given in full) | 1.33 | 2.01 (inactive) | -1.77 (inactive) | -0.49 (inactive) | 1.5 | 0.915 (inactive) | -0.0849 | 0.538 | 0.894 | -0.0267
